Measured values reported in PubChem BioAssay (NCI).
About 83,000 compounds went through this panel and 20% of them were active in at least one assay; those are over-represented in the sample as a whole.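 Activity criterion: percent growth below 10, measured after cells in 96-well plates were exposed to a single compound concentration for 48 hours.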 Activity calls are given as the source filed them.

tested on: MDA-MB-468 breast; test: NCI-60 one-dose screen, 48 h (100 = growth as untreated, 0 = no growth, -100 = all killed); conditions: 10 µM unless noted

Row | Structure (SMILES) | growth
1 | CC[C@H](Nc1ncnc(N)c1C(N)=O)c1nc2cccc(NCc3ccc(C(=O)NO)cc3)c2c(=O)n1-c1ccccc1 | 32.2% (inactive)
2 | COc1cccc(/C(C#N)=C/c2nc3c(N4CCOCC4)nc(Cl)nc3n2C)c1 | -63% (active)
3 | O=C1c2ccccc2C(=O)c2sc(Nc3cccc(Cl)c3)nc21 | 13.2% (inactive)
4 | CCN1CCN(c2cc(C)c3cc(NC(=O)c4ccc(OC)c(OC)c4)ccc3n2)CC1 | 1.89% (active)
5 | C#CC#CC#CC#CC#CC#CC#CC#CCC1OCC(COC(=O)O[C@@H](C(=O)O[C@H]2C[C@@]3(O)[C@@H](OC(=O)c4ccccc4)[C@@H]4[C@]5(OC(C)=O)CO[C@@H]5C[C@H](O)[C@@]4(C)C(=O)[C@H](OC(C)=O)C(=C2C)C3(C)C)[C@@H](NC(=O)c2ccccc2)c2ccccc2)O1 (stereo partly specified) | -22.4% (active)
6 | c1cc2c(ccc3[nH]c(-c4ccc5[nH]ncc5c4)c4c(c32)CCCC4)n1 | 76.7% (inactive)
7 | Nc1ncnc2c1ccn2-c1cccc(NC(=O)c2ccc(N3CCOCC3)c(C(F)(F)F)c2)c1 | 40.3% (inactive)
8 | CCN(CC)CCn1c2ccc(OC)cc2c2sc3cc(O)ccc3c(=O)c21 | 60.3% (inactive)
9 | CC(=O)Nc1ccc(CC[C@H]2CCC/C=C/[C@@H]3C[C@H](O)C[C@H]3[C@H](O)/C=C/C(=O)O2)cc1 | -23.5% (active)
10 | CC(C)(C)c1cc(C(=O)N2CCC(C(=O)NCCN)CC2)cc(C(C)(C)C)c1 | 82.4% (inactive)
11 | O=C(N/N=C/c1ccc([N+](=O)[O-])cc1)c1ccc2nc(-c3ccc(Cl)cc3)[nH]c2c1 | -38.9% (active)
12 | C=C(C)[C@@H]1CC[C@]2(C(=O)N3CCN(C)CC3)CC[C@]3(C)[C@H](CC[C@@H]4[C@@]5(C)CC[C@H](O)C(C)(C)[C@@H]5CC[C@]43C)[C@@H]12 | -67.3% (active)
13 | Cc1nc2c3c(ncn2n1)Oc1c(c(=O)[nH]c2ccccc12)C3c1ccc(Cl)cc1 (stereo unspecified) | 109% (inactive)
14 | COc1cccc(/C=C/C(=O)c2c(C)nc3ccccc3c2/C=C/c2ccccc2)c1OC | 43.3% (inactive)
15 | CN(C)CCCNC(=O)c1cncnc1Nc1ccc(OCc2cccc(F)c2)c(Cl)c1 | -7.83% (active)
16 | NC(=O)NC(=O)/C=C/C(=O)OCCCl | 88.5% (inactive)
17 | CCn1cc(-c2ccnc(NCCNS(=O)(=O)c3cccc4ccccc34)c2)c(-c2cccc(O)c2)n1 | 90.3% (inactive)
18 | C=CC(=O)NCc1cccc(Nc2ncc(Br)c(NCCCNC(=O)C3CCC3)n2)c1 | -80.4% (active)

Row | Structure (SMILES) | growth
19 | COc1ccc(/C=C2/CN(CCC#N)C/C(=C\c3ccc(OC)cc3)C2=O)cc1 | -28% (active)
20 | N=c1c2cc(-c3ccccc3)oc2ncn1/N=C/c1ccccc1 | 53.7% (inactive)
21 | COc1ccc(-c2ccc(-c3ccc(C(=N)N)cn3)o2)cc1Cl | -9.43% (active)
22 | CN1CCN(Cc2ccc(NC(=O)c3[nH]ncc3Nc3cc(OC4CCCC4)ncn3)cc2)CC1 | 16.1% (inactive)
23 | O=NN(Cc1cccnc1)C(=O)NC1CCCCC1 | 104% (inactive)
24 | O=c1[nH]ccc2nc(N3CCC(O)CC3)nc(Nc3cccc(C(F)(F)F)c3)c12 | 14.5% (inactive)
25 | N#Cc1cccc(-c2nc3ccccn3c2NCCN2CCOCC2)c1 | 111% (inactive)
26 | OCc1cnccc1NCCCCOc1ccc(Oc2ccccc2)cc1 | 30.5% (inactive)
27 | CSc1nc(O)c(-c2ccccc2)c(=O)[nH]1 | 99.1% (inactive)
28 | NC(N)=Nc1ccc(Oc2cccc(Nc3ccc(Cl)cc3)c2)cn1 | -27.9% (active)
29 | CC(=O)c1c(C)nc(SCC(=O)Nc2ccc(Cl)cc2)n1-c1ccc(Cl)cc1 | 71.3% (inactive)
30 | COc1ccc(-c2nc(N)n(C(=S)Nc3ccccc3)n2)cc1 | 102% (inactive)
31 | O=C(NNc1nc2cc(F)cc(F)c2n2cccc12)c1cnccn1 | -10.9% (active)
32 | Nc1ccc(N)c([N+](=O)[O-])c1 | 88% (inactive)
33 | Cn1cc(-c2csc(-c3cn(CCOC(N)=O)c4ccccc34)n2)c2cccnc21 | 16.2% (inactive)
34 | CC/C(Cc1ccccc1)=C(\c1ccc(OCCCN(C)C)cc1)c1ccc(OC(=O)NCc2ccccc2)cc1 | 56.8% (inactive)
35 | O=C(Nc1ccc(CN2CCOCC2)cc1)c1[nH]ncc1Nc1ncnc2sccc12 | -25.6% (active)
36 | Cc1cc(C)c(N2C(=O)CC(Nc3ccc(Cl)cc3Cl)C2=O)c(C)c1 (stereo unspecified) | 96.1% (inactive)
